Measurements from PubChem BioAssay AID588720 (NMMLSC, 2011).
Entries with a potency or affinity are not part of this list. The source made the active and inactive calls.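 The calls were made as follows: active = good curve fit with EC50 under 10 µM, EC50 error below a tenth of EC50, span above a set limit; inactive = the rest.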

molecular target: Beta-adrenergic receptor kinase 1 (Homo sapiens) (UniProt P25098); assay: GRK2 inhibitors displacing RNA aptamer, dose response, biochemical, flow cytometry beads, FAM-aptamer, powder set 1 (AID 588720); details: biotinylated GRK2 beads, FAM-aptamer displacement; series mostly up to 100 µM
Sequence (P25098 whole entry, looked up): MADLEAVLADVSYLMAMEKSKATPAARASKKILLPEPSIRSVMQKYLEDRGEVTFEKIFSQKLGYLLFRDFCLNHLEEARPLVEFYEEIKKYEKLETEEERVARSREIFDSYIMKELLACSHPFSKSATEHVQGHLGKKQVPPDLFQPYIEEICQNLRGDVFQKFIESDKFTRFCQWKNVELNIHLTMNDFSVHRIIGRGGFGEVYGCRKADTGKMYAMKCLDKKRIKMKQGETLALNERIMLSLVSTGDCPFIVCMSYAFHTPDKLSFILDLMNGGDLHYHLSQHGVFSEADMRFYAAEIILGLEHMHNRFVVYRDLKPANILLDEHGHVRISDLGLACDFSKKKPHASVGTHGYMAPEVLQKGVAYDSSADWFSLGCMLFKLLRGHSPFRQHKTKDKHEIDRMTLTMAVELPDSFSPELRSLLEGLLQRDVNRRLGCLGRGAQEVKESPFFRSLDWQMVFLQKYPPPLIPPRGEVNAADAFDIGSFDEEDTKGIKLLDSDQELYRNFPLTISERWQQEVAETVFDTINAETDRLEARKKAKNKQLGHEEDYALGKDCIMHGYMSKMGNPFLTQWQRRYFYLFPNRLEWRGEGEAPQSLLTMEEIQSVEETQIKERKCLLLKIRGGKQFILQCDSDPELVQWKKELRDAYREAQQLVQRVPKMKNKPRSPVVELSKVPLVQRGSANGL

outcome, inactive:
O=C(O)C1CC(=O)N(c2ccc3c(c2)OCCO3)C1 (configuration not stated)
Cc1cc2ccccc2n1CCNC(=O)c1cccs1
Cc1cc2ccccc2n1CCNC(=O)C(C)Oc1ccccc1 (configuration not stated)
CC(=O)N1CCN(Cc2nc3cc(Cl)ccc3c(=O)[nH]2)CC1
COC(=O)c1ccccc1NC(=O)CCS(=O)(=O)c1ccc(Br)s1
O=C(CN1CCc2ccccc21)NC(=O)NCc1ccccc1
Cc1ccc(CCNC(=O)CCS(=O)(=O)c2ccc(Br)cc2)cc1
